The values that follow come from PubChem BioAssay (Tox21).

Molecules are shown by their SMILES. A number with no mark means an inactive call. Inconclusive results are not listed. Activity calls are given as the source filed them. Unless noted, the call rests on the fitted dose curve; in most records, active means well fitted curve in the direction sought with a large enough effect in the repeat runs; inconclusive means weak or mixed curves; inactive means no such curve, though single readings can be large; an effect the other way counts as inactive or inconclusive.

A short description of assay [1]: A CellTox Green Cytotoxicity Assay to monitor cytotoxicity in HEK293 cells - 32 hour (AID 1224881). Further: nearly all actives have a fitted effect of over 40% in size. The gist of the method:
(§1)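 Homogeneous no-lysis format: HEK293 cell suspension mixed with CellTox Green reagent, seeded, incubated 5 h at 37 C/5% CO2, then dosed by pintool with compound in DMSO.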

A short description of assay [2]: A CellTox Green Cytotoxicity Assay to monitor cytotoxicity in HepG2 cells - 0 hour (AID 1224882). Further: nearly all actives have a fitted effect of over 35% in size. The gist of the method:
(§2)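 Fluorescent DNA-binding dye, 600 HepG2 cells/well, 5 h preincubation then compound in DMSO; same plates read at 0–40 h, 37 C.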

The nature of assay [3]: A CellTox Green Cytotoxicity Assay to monitor cytotoxicity in HepG2 cells - 32 hour (AID 1224883). Further: nearly all actives have a fitted effect of over 50% in size. The gist of the method:
as §2

Assay [4] in a line: A CellTox Green Cytotoxicity Assay to monitor cytotoxicity in HEK293 cells - 8 hour (AID 1224884). Further: nearly all actives have a fitted effect of over 35% in size. The gist of the method:
as §1

The nature of assay [5]: qHTS RealTime-Glo MT Cell Viability Assay in HepG2 cells - 16 hour (AID 1224885). Further: nearly all actives have a fitted effect of over 50% in size. The gist of the method: (§3)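 Compound treatment began 5 h after plating HepG2 cells (600/well) with NanoLuc luciferase and prosubstrate. Plates stayed at 37 C for 40 h; luminescence was captured at six time points, 0 h through 40 h.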
For orientation: In qHTS, concentration-response curves come from the screen itself.

Assay [6] can be described thus: qHTS RealTime-Glo MT Cell Viability Assay in HEK293 cells - 24 hour (AID 1224886). Further: top concentration of the series differs between compounds; nearly all actives have a fitted effect of over 50% in size. Summed up:
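Quantitative high-throughput screen of the Tox21 10K library in HEK293: cells and RealTime-Glo reagents plated together, compound added at 5 h, luminescence monitored through 40 h at 37 C.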

A short description of assay [7]: qHTS RealTime-Glo MT Cell Viability Assay in HEK293 cells - 8 hour (AID 1224887). Further: top concentration of the series differs between compounds; nearly all actives have a fitted effect of over 50% in size. Summed up:
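Measured as luminescence from the same continuously cultured HEK293 wells at successive time points (0, 8, 16, 24, 32, 40 h) after compound addition. Reagent present from seeding; dosing at 5 h; incubation 37 C.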

Assay [8] in a line: A CellTox Green Cytotoxicity Assay to monitor cytotoxicity in HEK293 cells - 16 hour (AID 1224888). Further: nearly all actives have a fitted effect of over 35% in size. Summed up:
as §1

Assay [9] can be described thus: qHTS RealTime-Glo MT Cell Viability Assay in HepG2 cells - 0 hour (AID 1224889). Further: nearly all actives have a fitted effect of over 50% in size. Summed up:
as §3

Assay [10] is described as follows: A CellTox Green Cytotoxicity Assay to monitor cytotoxicity in HepG2 cells - 8 hour (AID 1224890). Further: nearly all actives have a fitted effect of over 45% in size. Summed up: as §2
A short description of assay [11]: qHTS assay to identify small molecule antagonists of the estrogen receptor alpha (ER-alpha) signaling pathway using the BG1 cell line in the presence of 0.1 nM 17-beta-estradiol - cell viability counter screen (AID 1259241). Further: nearly all actives have a fitted effect of over 40% in size. Summed up:
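VM7Luc4E2, 4,000 cells/well, phenol red-free medium + 10% charcoal-stripped FBS; 24 hr plating; cpd + 0.1 nM E2 final, 22 hr 37C/5% CO2; CellTiter-Fluor 30 min, fluorescence.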

A short description of assay [12]: qHTS assay to identify small molecule antagonists of the androgen receptor (AR) signaling pathway using the MDA cell line in the presence of 0.5 nM R1881 - cell viability counter screen (AID 1259242). Further: nearly all actives have a fitted effect of over 45% in size. The gist of the method: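 Human breast carcinoma MDA-kb2 cells, cultured without CO2, receive compounds alongside 0.5 nM (final) R1881 agonist. After 16 hr at 37C, viability is taken as live-cell protease signal.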

In assay [13] the target is Androgen receptor (Homo sapiens) (UniProt P10275). The assay can be described thus: qHTS assay to identify small molecule antagonists of the androgen receptor (AR) signaling pathway using the MDA cell line in the presence of 0.5 nM R1881 (AID 1259243). Further: nearly all actives have a fitted effect of over 50% in size. The gist of the method:
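Cells: MDA-kb2 (MMTV-luc). Stimulus: 0.5 nM R1881. Time: 16 hr, 37C, no CO2. Detection: ONE-Glo luminescence after 30 min at RT.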

The nature of assay [14]: qHTS assay to identify small molecule phospholipidosis (PLD) inducers (AID 1259344; active means well fitted curve in the direction sought with a large enough effect; an effect the other way counts as inactive or inconclusive). The gist of the method: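 Accumulated phospholipid, stained red by LipidTOX during 24 h compound treatment of HepG2 cells at 37 C, is quantified from images as pit number and intensity, normalised per cell using Hoechst-stained nuclei.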
Assay [15] is described as follows: qHTS assay to identify small molecule HDAC inhibitors (AID 1259364).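 Further: wild-type HCT-116 cells with endogenous class I/II HDAC activity; top concentration of the series differs between compounds; nearly all actives have a fitted effect of over 45% in size.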 The gist of the method:
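After a 2 hr compound incubation (37C, 5% CO2), HCT-116 cells seeded at 1,500/well the day before received HDAC-Glo reagent; signal read as luminescence after 30 min at room temperature.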

The nature of assay [16]: qHTS assay to identify small molecule HDAC inhibitors - cell viability counter screen (AID 1259365). The gist of the method:
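Luminescence from CellTiter-Glo, developed 30min at room temperature, reports viability of wild-type HCT-116 cells treated 2hr with compounds at 37 C and 5% CO2 after overnight plating.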

Assay [17] is described as follows: qHTS assay to identify small molecule agonists of the sonic hedgehog signaling (Shh) pathway - cell viability counter screen (AID 1259366). Further: nearly all actives have a fitted effect of over 50% in size. Further: potency means the concentration at half of the fitted maximal effect. The gist of the method:
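Cytotoxicity counter screen run in the same wells as the Shh reporter assay. NIH/3T3 cells carrying a Gli1 response element–driven luciferase were treated with DMSO-dissolved compounds for 24hr, and live-cell protease activity was measured with CellTiter-Fluor.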

Assay [18] in a line: qHTS assay to identify small molecule antagonists of the sonic hedgehog signaling (Shh) pathway - cell viability counter screen (AID 1259367). Further: nearly all actives have a fitted effect of over 55% in size. Further: potency means the concentration at half of the fitted maximal effect. The gist of the method: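 CellTiter-Fluor signal in conditioned medium-stimulated 3T3 Gli1-Luc cells, 23 hr compound exposure, 37C.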
The nature of assay [19]: qHTS assay to identify small molecule agonists of the sonic hedgehog signaling (Shh) pathway (AID 1259368; calls by dose curve;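 further: NIH/3T3-derived 3T3Gli1-Luc cells carrying a stable Gli1-driven firefly luciferase reporter; series mostly up to about 92 µM; nearly all actives have a fitted effect of over 15% in size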). Summed up: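 Stable NIH/3T3 Gli1-Luc reporter clone; 24 hr cpd exposure after a 4 hr settling period; luminescence endpoint.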
For assay [20], the target named is Estrogen receptor (Homo sapiens) (UniProt P03372). The assay can be described thus: qHTS assay to identify small molecule antagonists of the estrogen receptor alpha (ER-alpha) signaling pathway using the BG1 cell line in the presence of 0.1 nM 17-beta-estradiol (AID 1259244). Further: nearly all actives have a fitted effect of over 50% in size. Summed up:
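Seeding of stripped-serum-adapted VM7Luc4E2 cells, 24 h attachment, compound transfer, then 0.1 nM final 17beta-estradiol; after 22 h incubation, ONE-Glo reagent and luminescence reading.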

Sequence of Androgen receptor (Homo sapiens) (P10275 whole entry, looked up): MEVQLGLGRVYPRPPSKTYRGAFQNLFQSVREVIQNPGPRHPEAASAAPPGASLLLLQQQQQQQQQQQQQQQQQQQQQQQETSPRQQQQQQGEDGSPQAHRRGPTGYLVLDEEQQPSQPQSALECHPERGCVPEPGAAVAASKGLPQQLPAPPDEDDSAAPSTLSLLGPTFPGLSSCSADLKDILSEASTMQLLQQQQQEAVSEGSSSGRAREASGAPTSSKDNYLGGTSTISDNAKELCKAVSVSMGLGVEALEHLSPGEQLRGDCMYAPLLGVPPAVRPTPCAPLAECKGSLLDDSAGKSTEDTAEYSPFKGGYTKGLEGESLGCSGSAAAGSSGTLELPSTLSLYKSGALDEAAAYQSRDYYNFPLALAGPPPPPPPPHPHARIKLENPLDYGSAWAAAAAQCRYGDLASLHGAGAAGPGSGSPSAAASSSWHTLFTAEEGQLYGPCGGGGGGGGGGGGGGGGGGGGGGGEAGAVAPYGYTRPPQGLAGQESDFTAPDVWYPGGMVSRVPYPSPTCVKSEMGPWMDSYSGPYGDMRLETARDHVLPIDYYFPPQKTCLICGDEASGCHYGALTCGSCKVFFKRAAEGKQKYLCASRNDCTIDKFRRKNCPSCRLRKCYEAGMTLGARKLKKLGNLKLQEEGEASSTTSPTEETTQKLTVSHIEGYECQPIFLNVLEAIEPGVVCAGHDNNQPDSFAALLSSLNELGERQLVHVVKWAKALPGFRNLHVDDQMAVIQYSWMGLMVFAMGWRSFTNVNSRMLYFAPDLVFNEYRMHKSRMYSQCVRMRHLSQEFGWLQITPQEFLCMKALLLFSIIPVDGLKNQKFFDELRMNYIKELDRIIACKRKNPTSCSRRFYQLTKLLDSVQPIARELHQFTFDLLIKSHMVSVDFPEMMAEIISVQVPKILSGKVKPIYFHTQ
Sequence of Estrogen receptor (Homo sapiens) (P03372 whole entry, looked up): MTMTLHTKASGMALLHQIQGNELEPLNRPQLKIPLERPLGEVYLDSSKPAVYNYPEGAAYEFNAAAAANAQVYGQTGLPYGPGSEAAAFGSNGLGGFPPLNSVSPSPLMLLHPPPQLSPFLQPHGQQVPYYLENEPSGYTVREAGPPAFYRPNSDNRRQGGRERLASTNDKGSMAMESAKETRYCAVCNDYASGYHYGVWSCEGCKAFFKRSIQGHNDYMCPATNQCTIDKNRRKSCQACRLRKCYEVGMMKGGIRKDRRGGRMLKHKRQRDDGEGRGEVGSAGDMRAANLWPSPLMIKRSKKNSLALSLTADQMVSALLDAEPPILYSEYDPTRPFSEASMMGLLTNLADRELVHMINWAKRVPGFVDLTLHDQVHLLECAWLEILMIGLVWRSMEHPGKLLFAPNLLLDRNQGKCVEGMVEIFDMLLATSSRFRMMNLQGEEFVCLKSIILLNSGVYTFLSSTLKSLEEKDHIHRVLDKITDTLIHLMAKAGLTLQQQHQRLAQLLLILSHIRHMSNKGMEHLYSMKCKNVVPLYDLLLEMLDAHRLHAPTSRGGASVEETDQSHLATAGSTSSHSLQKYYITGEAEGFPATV

For the compound `NS(=O)(=O)Cc1noc2ccccc12`, the compound was called inactive in [1], in assay [4], in assay [5], in assay [8], in assay [10] and in assay [11]. The outcome in assay [12], in [14], in assay [16] and in assay [19] was inactive. Besides, the Potency result in [2], in assay [3], in assay [6], in [7], in assay [9] and in assay [13] was “inactive” in each case. Also, the Potency result in assay [15], in assay [17] and in assay [18] was “inactive” throughout.
For `CC(C)NNC(=O)c1ccncc1`, the result in assay [1], in assay [4], in assay [5], in [8], in assay [10] and in assay [11] was inactive. In addition, the outcome in assay [12], in assay [16] and in assay [19] was inactive. The Potency entry in [2], in assay [3], in assay [6], in assay [7], in assay [9] and in [13] was “inactive” each time. Besides, the Potency result in [15] and in [17] was “inactive” each time.
As for `CC(CO)(CO)[N+](=O)[O-]`, the outcome in assay [1], in assay [4], in assay [5], in [8], in [10] and in [11] was inactive. The result in assay [12], in assay [20], in assay [16] and in assay [19] was inactive. Further, the Potency result in assay [2], in assay [3], in assay [6], in [7], in assay [15] and in assay [17] was “inactive” in each case. Further, the Potency entry in [18] was “inactive”.
For the compound `Cc1onc(-c2c(Cl)cccc2Cl)c1C(=O)Cl`, the outcome in [1], in assay [4], in assay [5], in assay [8], in [10] and in assay [11] was inactive. Also, the outcome in assay [12], in assay [20], in assay [16] and in [19] was inactive. Moreover, the Potency entry in assay [2], in assay [3], in [6], in assay [7], in [13] and in [15] was “inactive” in each case. Besides, the Potency entry in assay [17] is “inactive”.
`CCCOC(=O)CC`: the compound was classed as inactive in [1], in assay [4], in [5], in assay [8], in assay [10] and in [11]. Further, the outcome in assay [12], in assay [20], in [16] and in assay [19] was inactive. Besides, the Potency result in [2], in assay [3], in assay [6], in assay [7], in assay [13] and in [15] was “inactive” in each case. The Potency entry in assay [17] is “inactive”.
As to `CC1=NN(c2cc(S(=O)(=O)O)ccc2Cl)C(=O)C1N=Nc1ccccc1` (stereo not given), the result in assay [1], in assay [4], in [5], in assay [8], in assay [10] and in assay [20] was inactive. For the same compound, the call in assay [16] and in assay [19] was inactive. The Potency result in assay [2], in [3], in assay [6], in assay [7], in assay [9] and in [15] was “inactive” each time. The Potency in assay [17] is 13.7 µM (active); in assay [18], 27.3 µM (active).
As for `C=C[Si](OC(C)=O)(OC(C)=O)OC(C)=O`, the outcome in assay [1], in assay [4], in assay [5], in assay [8], in [10] and in assay [11] was inactive. Besides, the result in assay [12], in [20], in [16] and in assay [19] was inactive. In addition, the Potency result in assay [2], in assay [3], in assay [6], in assay [7], in assay [13] and in assay [15] was “inactive” each time. Further, the Potency result in assay [17] was “inactive”.
